# Test results published in the supplement of paper PMC13172266.
# Counter-ions that a name gives are not always drawn.
# Tested on: U2932 TK216-resistant clone 2
# Test: cell proliferation relative to vehicle (% of vehicle); higher = less growth inhibition
# Conditions: 50 nM; 72 h
# In short: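 Parental U2932 cells (ABC-DLBCL) and two clones made resistant to an ETS-targeting agent by almost a year of repeated exposure were treated for 72 h with 348 targeted inhibitors at 500 nM or 50 nM. MTT was then applied for 4 h, the reaction was stopped with 25% SDS, and absorbance was measured on a Cytation 3. Values express proliferation as percent of proliferating cells compared with DMSO vehicle.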
row,SMILES,cell proliferation
1,O=C(O)C1(C(=O)O)CCC1.[NH2-].[NH2-].[Pt+2] [Carboplatin],99.7
2,C[C@]1(O)C[C@@H](c2nc(-c3ccc4ccc(-c5ccccc5)nc4c3)c3c(N)nccn32)C1 [OSI-906 (Linsitinib)],104
3,O=C(O)c1ccc(-c2c[nH]c3ncc(-c4ccccc4)cc23)cc1C1CCCC1,107
4,CN(C)CC[C@H](CSc1ccccc1)Nc1ccc(S(=O)(=O)NC(=O)c2ccc(N3CCN(Cc4ccccc4-c4ccc(Cl)cc4)CC3)cc2)cc1[N+](=O)[O-],89.5
5,O=C(O)c1ccc(Nc2ncc3c(n2)-c2ccc(Cl)cc2C(c2c(F)cccc2F)=NC3)cc1,104
6,CNC(=O)c1cccc(-c2ccc3c(N4CCOC[C@@H]4C)nc(N4CCOC[C@@H]4C)nc3n2)c1,102
7,C[C@]12CCC(=O)C=C1CC[C@@H]1[C@@H]2[C@@H](O)C[C@@]2(C)[C@H]1CC[C@]2(O)C(=O)CO [Hydrocortisone],95.7
8,Cc1cnc(-c2cnc(NCCNc3ccc(C#N)cn3)nc2-c2ccc(Cl)cc2Cl)[nH]1,101
9,CCOC(=O)C1=C(N)Oc2ccc(Br)cc2C1C(C#N)C(=O)OCC (stereo not given),103
10,CN(NC(=O)CC(=O)NN(C)C(=S)c1ccccc1)C(=S)c1ccccc1 [Elesclomol (STA-4783)],0.164
11,CCc1ccc(/C=C2/SC(=S)NC2=O)cc1,105
12,"O=c1[nH]cc(F)c(=O)[nH]1 [Fluorouracil (5-Fluoracil, 5-FU)]",102
13,C[C@@H](N)[C@H]1CC[C@H](C(=O)Nc2ccncc2)CC1,98.8
14,CN(C)Cc1c(C(=O)NCCOc2ccc(C(=O)NO)cc2)oc2ccccc12,99.6
15,C[C@@H](Oc1cc(-n2cnc3ccc(CN4CCN(C)CC4)cc32)sc1C(N)=O)c1ccccc1C(F)(F)F,8.44
16,COc1ccc2c(Oc3ccc(NC(=O)c4c(C)n(CC(C)(C)O)n(-c5ccccc5)c4=O)nc3)ccnc2c1,102
17,COc1cc(CCc2cc(NC(=O)c3ccc(N4CC(C)NC(C)C4)cc3)n[nH]2)cc(OC)c1 (stereo not given),102
18,CO[C@H]1/C=C\C=C(/C)C(=O)NC2=CC(=O)C(NCCN(C)C)=C(C[C@@H](C)C[C@H](OC)[C@H](O)[C@@H](C)/C=C(\C)[C@@H]1OC(N)=O)C2=O [17-DMAG (Alvespimycin) HCl],46.7

row,SMILES,cell proliferation
1,Cc1c(NC(=O)OC[C@@H]2COCCN2)cn2ncnc(Nc3ccc4c(cnn4Cc4cccc(F)c4)c3)c12,100
2,C[C@@H]1CN(CC(=O)Nc2ccc3c(c2)Cc2cccc(-c4cc(=O)cc(N5CCOCC5)o4)c2S3)C[C@H](C)O1,102
3,Oc1ccc(Nc2nc(-c3ccc(Cl)cc3)cs2)cc1,109
4,C=CCn1c(=O)c2cnc(Nc3ccc(N4CCN(C)CC4)cc3)nc2n1-c1cccc(C(C)(C)O)n1,89.6
5,C=C1/C(=C\C=C2/CCC[C@]3(C)[C@@H]([C@H](C)/C=C/[C@H](C)C(C)C)CC[C@@H]23)C[C@@H](O)C[C@@H]1O [Doxercalciferol],104
6,Cn1nnc2c(C(N)=O)ncn2c1=O [Temozolomide],110
7,Nc1nc(N)c2nc(-c3cccc(O)c3)c(-c3cccc(O)c3)nc2n1,103
8,COc1cc2c(Oc3ccc4[nH]c(C)cc4c3F)ncnc2cc1OCCCN1CCCC1 [Cediranib (AZD2171)],105
9,Cc1[nH]c(/C=C2\C(=O)Nc3ccc(S(=O)(=O)Cc4c(Cl)cccc4Cl)cc32)c(C)c1C(=O)N1CCC[C@@H]1CN1CCCC1,108
10,C[C@@H]1CC(=O)c2c(ccc3c2C(=O)c2cccc(O)c2C3=O)C1,102
11,COC(=O)c1ccc([C@H]2c3[nH]c4ccccc4c3C[C@H](C(=O)OC)N2C(=O)CCl)cc1,85
12,COc1cc(Nc2c(C#N)cnc3cc(OCCCN4CCN(C)CC4)c(OC)cc23)c(Cl)cc1Cl [Bosutinib (SKI-606)],106
13,CN(C)c1nc(N(C)C)nc(N(C)C)n1 [Altretamine],105
14,COc1ccccc1OCC(O)CN1CCN(CC(=O)Nc2c(C)cccc2C)CC1 (stereo not given) [Ranolazine],97.6
15,O=c1c(O)c(-c2ccc(O)c(O)c2)oc2cc(O)cc(O)c12 [Quercetin],110
16,Cc1csc(-c2nnc(Nc3ccc(Oc4ncccc4-c4ccnc(N)n4)cc3)c3ccccc23)c1,88
17,CCCCc1nc2cc(/C=C/C(=O)NO)ccc2n1CCN(CC)CC [Pracinostat (SB939)],107
